# Screens from PubChem BioAssay.
# Sm TGR inh – qHTS Assay for the Inhibitors of Schistosoma Mansoni Peroxiredoxins. Schistosoma mansoni thioredoxin glutathione reductase (TGR), Q962Y6. purified TGR, DTNB reduction, TNB absorbance 405 nm. Potency, µM (titrated, usually from 114 µM), hits mostly inhibitors. hit rate 3% among 360,000; also: nearly all actives have a fitted effect of over 60% in size
#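 Kinetic colorimetric format: TGR-catalysed, NADPH-driven DTNB reduction monitored via TNB absorbance. Enzyme dispensed at 20 nM; compound exposure 15 min at room temperature before reaction start.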
# RE007 growth inh – qHTS Assay for Inhibitors of the HIV-1 protein Vpr; Potency, µM (top dose mostly 92.2 µM), usual class: inhibitors; hit rate 0.21% among 360,000; S. pombe RE007 Vpr strain, BacTiter-Glo ATP luminescence, 24 h; active = well fitted falling curve with a large enough effect; inconclusive = small, poorly fitted or top-dose-only effect; inactive = no such curve, though single readings can be large or run the other way; also: nearly all actives have a fitted effect of over 50% in size
#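 Fission yeast strain RE007, carrying one chromosomally integrated HIV-1 vpr copy, was seeded at OD 0.01 in PMG+AL medium with 23 nL pinned compound. After 24 h at 30 °C and 99% humidity, viability was read by BacTiter-Glo luminescence.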
# LmPK inhibitor – qHTS Assay for Inhibitors of Leishmania Mexicana Pyruvate Kinase (LmPK) | Q27686 | purified LmPK, Kinase-Glo ATP luminescence, 1 h | Potency, µM (highest dose often 57.5 µM), hits mostly inhibitors | hit rate 0.37% among 290,000
# Target sequence (Q27686 whole entry, looked up): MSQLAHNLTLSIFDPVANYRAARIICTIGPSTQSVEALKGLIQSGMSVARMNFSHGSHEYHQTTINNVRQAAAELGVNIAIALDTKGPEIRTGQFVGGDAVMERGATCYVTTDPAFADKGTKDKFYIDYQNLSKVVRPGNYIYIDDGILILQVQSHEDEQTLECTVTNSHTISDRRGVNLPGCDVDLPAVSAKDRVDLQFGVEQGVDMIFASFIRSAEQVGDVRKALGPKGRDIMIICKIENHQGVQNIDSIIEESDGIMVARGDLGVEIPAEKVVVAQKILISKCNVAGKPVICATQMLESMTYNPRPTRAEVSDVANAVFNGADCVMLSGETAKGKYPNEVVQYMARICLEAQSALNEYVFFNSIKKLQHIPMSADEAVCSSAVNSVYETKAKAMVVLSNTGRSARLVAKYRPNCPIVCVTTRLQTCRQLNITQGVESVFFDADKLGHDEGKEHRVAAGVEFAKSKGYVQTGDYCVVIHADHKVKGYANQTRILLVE
#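 ATP generated from ADP (0.1 mM) and PEP (0.5 mM) by 0.1 nM LmPK over 1 h at room temperature (pH 7.2 imidazole buffer) was detected by coupled luciferase luminescence. Values were normalized to uninhibited and no-enzyme wells.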
# NS1 inh – qHTS Assay for Inhibitors of Influenza NS1 Protein Function; Potency, µM (titrated, usually from 46.1 µM); hit rate 0.4% among 270,000; calls by dose curve; also: actives are rising curves; nearly all actives have a fitted effect of over 50% in size
#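 Read-out: OD600 growth recovery of NS1-expressing budding yeast. Cells grown overnight at 30C in -URA glucose medium, washed, resuspended and diluted 1:100 in 2% galactose assay medium, pH 6.0. Same strain lacking NS1 served as positive control.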
# SARS PLP yeast – qHTS of Yeast-based Assay for SARS-CoV PLP | S. cerevisiae expressing SARS-CoV PLpro, growth rescue | Potency, µM (doses to about 32.9 µM), most hits filed as activators | hit rate 0.19% among 330,000 | AID 485353, 2010; calls by dose curve; also: nearly all actives have a fitted effect of over 55% in size
# TbPYK inhibitor – qHTS of Trypanosoma Brucei Inhibitors | TbPYK enzyme, Kinase-Glo Plus ATP luminescence, 45 min | Potency, µM (series often up to 76.8 µM), hits mostly inhibitors | hit rate 0.12% among 410,000; also: nearly all actives have a fitted effect of over 50% in size
#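 Assay buffer: 50 mM TEA pH 7.2, 100 mM KCl, 10 mM MgCl2, 0.05% BSA, 0.01% Tween-20. Pyruvate kinase from T. brucei plus substrate met compound, then ADP (130 uM final). Luminescence was read post 45 min RT.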
# A number is an active result; i = inactive; ? = inconclusive; nt = no result given; [ ] = remark or other dose. In the library only some 3.3% were active in any assay of this set; here they are far more common. Unless noted, calls follow the shape of the dose curve; as a rule, active = well fitted curve in the direction sought with a large enough effect; inconclusive = small, poorly fitted or top-dose-only effect, or another doubt; inactive = no such curve, though single readings can be large; an effect the other way counts as inactive or inconclusive.
SMILES,Sm TGR inh,RE007 growth inh,LmPK inhibitor,NS1 inh,SARS PLP yeast,TbPYK inhibitor
CCCCOc1ccc(Cn2c(=O)oc3ccc(C)cc32)cc1,i,nt,nt,nt,nt,i
Cc1cc(=O)[nH]c(SCC(=O)C23CC4CC(CC(C4)C2)C3)c1C#N,16µM,i,i,i,i,i
COc1ccc(NC(=S)NCCCCCC(=O)C[N+](=O)[O-])cc1,20µM,i,i,nt,i,i
COC(=O)N1C2=C(c3ccccc3[C@@H]1CC(=O)Nc1ccc3cc4ccccc4cc3c1)[C@@H]1C(=O)N(c3ccccc3)C(=O)[C@@H]1[C@H](C)C2,nt,nt,i[11.5 µM],nt,nt,nt
O=C1CC(N2CCCCCC2)C(=O)N1c1ccc(F)cc1 (configuration not stated),10µM,10µM,i,i,i,i
COc1cc(SC)ccc1C(=O)N1CCN(S(=O)(=O)/C=C/c2ccccc2)CC1,39.8µM,i,nt,nt,i,i
O=C1c2ccccc2-c2onc3ccc(NCCCn4ccnc4)c1c23,20µM,i,i,i,i,i
COc1ccc(CC(=O)n2[nH]c(=O)c3ccccc3c2=O)cc1OC,i,i,i,i,i,i
Cc1cc(/C=C2/NC(=O)NC2=O)c(C)n1C,14µM,i,i,nt,i,i
COc1cccc(=O)c2c(C)n(-c3cc(C)cc(C)c3)c(C)c12,i,i,i,i,i,i
O=C(CC(c1ccc(F)cc1)c1ccco1)N1CCCC1 (configuration not stated),14µM,i,i,i,i,i
Cc1cccc(OCC(=O)NCC2(N3CCN(C)CC3)CCCCC2)c1C,i,nt,nt,nt,nt,i
COc1ccccc1NC(=O)CSc1sc2c(O)cc(=O)[nH]c2c1C#N,14.1µM,i,i,i,i,i
CCc1cc2cc(C)cc(C)c2[nH]c1=S,i,i,?,nt,i,11µM
O=C(CSc1cn(CC(=O)N2CCCCC2)c2ccccc12)NCc1ccc(F)cc1,i,nt,nt,nt,nt,i
O=C(NC(=S)Nc1ccc(N2CCOCC2)cc1)c1cccc(Cl)c1,22µM,i,i,i,i,i
Cc1ccc(NC(=O)CN2C(=O)CC(c3ccc(C)c(C)c3)=Nc3ccccc32)cc1,i,nt,nt,nt,nt,i
O=C(O)c1cccnc1SC1CC(=O)N(CCc2ccccc2)C1=O (configuration not stated),i,i,i,i,i,i
CCCCC(=O)NC(N1CCCCC1)C(Cl)(Cl)Cl (configuration not stated),11µM,i,i,i,i,?
CCOCc1cc(CN2CCN(c3ccccc3OC)CC2)c(O)c2ncccc12,?,nt,nt,nt,nt,i
CCCCN(CC)CCCNC(=O)c1cc2c(=O)[nH]c3ccccc3c2s1,44.7µM,i,i,i,i,i
CCCN1CCCc2cc(CN(CCCN3CCOCC3)C(=O)Nc3ccc(Cl)c(Cl)c3)ccc21,i,nt,nt,nt,nt,i
Cc1ccc(S(=O)(=O)N(Cc2nc(-c3cccc(C)c3)no2)C2CCCCC2)cc1,i,nt,nt,nt,nt,i
CCCC1O[C@@H]2C[C@H]3[C@@H]4CCC5=CC(=O)C=C[C@]5(C)C4[C@@H](O)C[C@]3(C)[C@]2(C(=O)CO)O1 (some centres not stated),nt,nt,nt,i,nt,nt
COC(=O)c1nn2c(C(F)(F)F)cc(-c3ccc(Br)o3)nc2c1Br,45µM,i,i,i,i,?
SMILES,Sm TGR inh,RE007 growth inh,LmPK inhibitor,NS1 inh,SARS PLP yeast,TbPYK inhibitor
COCCn1c(SCC(=O)Nc2ccc3c(c2)OCCO3)nc2c(c1=O)SC(C)C2 (configuration not stated),i,i,i,i,i,i
O=C(Nc1cccc(C(F)(F)F)c1)c1cc2nc(-c3ccccc3)cc(C(F)(F)F)n2n1,i,nt,nt,nt,nt,i
O=C(CSc1nnc(-c2ccco2)o1)c1ccc[nH]1,28µM,i,i,nt,i,i
O=S(=O)(Nc1cc(Sc2ncn[nH]2)c(O)c2ccccc12)c1ccccc1,0.891µM,?,14.1µM,nt,i,?
COc1ccc(NC(=O)c2noc3c2CCCC3)cc1Cl,i,nt,nt,nt,nt,i
CN(c1ccccc1)c1nc(N)c(C#N)c(CC#N)c1C#N,i,i,i,i,i,i
